# Laboratory results: PubChem BioAssay
# For part of these data: Potency and affinity values are given separately. Records with an inconclusive call do not appear. The list shows a part of the results. Entries that show only a call come without a potency. Active and inactive are the calls of the source. Unless noted, how the calls were made is not given here.
# Tests used:
# [1] = non-specific cell cytotoxicity, dose response, cytotoxicity control for PAX8 inhibitor project, plate reader, dry powder samples (AID 743021)
# [2] = IGROV1 ovarian cancer cell cytotoxicity, dose response, PAX8 inhibitor project, plate reader, dry powder samples (AID 743043);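 further: more negative means fewer viable cells or more cytotoxicity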
# [3] = IOSE-T80 ovarian epithelial cell cytotoxicity, dose response, cytotoxicity control for PAX8 inhibitor project, plate reader, dry powder samples (AID 743045);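 further: more negative values mean more cell killing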
# [4] = A2780 ovarian cancer cell cytotoxicity, dose response, cytotoxicity control, plate reader, dry powder samples (AID 743046)
# [5] = NIH:OVCAR-3 ovarian cancer cell cytotoxicity, dose response, PAX8 inhibitor project, plate reader, dry powder samples (AID 743044); conditions: max activity: at 35 µM, stronger effect = lower value unless noted
# [6] = Ring1 mRNA increase in mouse ESCs, confirmation, esBAF inhibitor project, cell-based, mouse ESC, RT-qPCR, cherry-pick (AID 743176;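 active means Ring1 gene expression raised more than 2-fold over untreated cells in both replicates at either tested dose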;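 further: Ring1 transcript normalised to actin housekeeping signal by TaqMan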); conditions: mouse ESC E14, Ring1 mRNA RT-qPCR fold change, stronger effect = higher value
# [7] = Fgf4 mRNA decrease in mouse ESCs, confirmation, esBAF inhibitor project, cell-based, mouse ESC, RT-qPCR, cherry-pick (AID 743177;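 active means Fgf4 expression under 0.8 fold of control in both repeat measurements at one or both tested doses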;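 further: Fgf4 transcript normalised to actin in duplex TaqMan qPCR; cells exposed to compound for 24 h before lysis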); conditions: mouse ESC E14, Fgf4 mRNA qPCR fold change, stronger effect = lower value
# [8] = esBAF inhibition via Bmi1 de-repression, confirmation, cell-based, RT-qPCR, mouse ESC, single point, cherry-pick (AID 743180;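 active means Bmi1 expression fold change above 6 at either tested concentration, seen in replicate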); conditions: mouse ESC E14, Bmi1 mRNA qPCR fold, stronger effect = higher value
# [9] = A549 cell cytotoxicity, cytotoxicity control, plate reader, single point, cherry-pick (AID 743188); conditions: at 25 µM
# [10] = HepG2 cell cytotoxicity, cytotoxicity control, plate reader, single point, cherry-pick (AID 743189; in the data active means activity change below about -50%); conditions: at 25 µM, stronger effect = lower value
# [11] = HEK293 cell cytotoxicity, cytotoxicity control, plate reader, single point, cherry-pick (AID 743190; in the data active means activity change below about -38%, passing the limit was not always enough); conditions: at 25 µM
# [12] = A549 cell cytotoxicity, dose response, cytotoxicity control, plate reader, cherry-pick, antagonist series (AID 743412)
# [13] = HepG2 cell cytotoxicity, dose response, cytotoxicity control, plate reader, cherry-pick, antagonist series (AID 743416)
# [14] = cytotoxicity in OVCAR8 ovarian cancer cells, dose response, PAX8 project, cell-based, plate reader, dry powder samples (AID 743197)
smiles,measurement,setting,value
COC(=O)[C@@]1(CCS(=O)(=O)c2ccccc2)N=C(c2ccc(OCCCO)cc2)O[C@H]1c1ccccc1,outcome,[1],inactive
same,outcome,[2],inactive
same,outcome,[3],inactive
same,outcome,[4],inactive
COc1cccc(C#Cc2ccc([C@@H]3[C@@H](C#N)N(C(=O)C4CCCC4)[C@@H]3CO)cc2)c1,outcome,[1],inactive
same,outcome,[2],inactive
same,outcome,[5],inactive
same,outcome,[3],inactive
same,outcome,[4],inactive
O=C(Nc1cccnc1Cl)c1cc(-c2ccccc2O)on1,fold change,"[6]; Ring1 fold increase, at 7 µM",1.22
same,fold change,[6]; at 33 µM,1 (inactive)
same,Fgf4 expression fold change,"[7]; Fgf4 expression, at 7 µM",1.2
same,Fgf4 expression fold change,[7]; at 33 µM,1.05 (inactive)
same,fold change,"[8]; Bmi1 de-repression, at 7 µM",1.07
same,fold change,[8]; at 33 µM,1.14 (inactive)
same,cell viability change % (negative = cytotoxic),[9],-9.75% (inactive)
same,"activity change, negative = inhibition",[10],-4.96% (inactive)
same,"activity change, negative = inhibition",[11],-13.7% (inactive)
CC(=O)NC(c1ccc(Cl)cc1)c1ccc2cccnc2c1O (stereo unspecified),outcome,[1],inactive
C[C@H](O)[C@@H]1CN2CCc3c([nH]c4ccc(-c5ccc6c(c5)OCO6)cc34)[C@@H]2C[C@@H]1N(C)C(=O)NC1CCCCC1,outcome,[1],inactive
N#C[C@@H]1[C@@H](c2ccc(C#Cc3ccccc3F)cc2)[C@@H](CO)N1C(=O)C1CCCC1,outcome,[4],inactive
CCCC1=Nc2cc(C(=O)NCCCOCC)ccc2Sc2ccccc21,outcome,[1],inactive
COCC(=O)N1[C@H](CO)[C@H](c2ccc(-c3cccnc3)cc2)[C@@H]1C#N,outcome,[1],inactive
same,outcome,[2],inactive
same,outcome,[5],inactive
same,outcome,[3],inactive
same,outcome,[4],inactive
CN(C(=O)OC(C)(C)C)c1ccc(-c2nc3ccccc3s2)cc1,outcome,[1],inactive
same,outcome,[12],inactive
Cc1cc(C2=NNC(=NC3CC3)SC2)c(C)n1-c1ccccc1F,outcome,[1],inactive
N#C[C@H]1N[C@H](CO)[C@@H]1c1ccc(C#Cc2ccccc2F)cc1,outcome,[1],inactive
same,outcome,[3],inactive
same,outcome,[4],inactive
O=C(Nc1ccc(OCC(F)(F)C(F)F)c(C(F)(F)F)c1)c1ccccc1O,outcome,[1],inactive
same,outcome,[3],inactive
same,outcome,[4],inactive
COc1cc2ccccc2cc1C(=O)Nc1ccccc1C,fold change,"[6]; Ring1 fold increase, at 7 µM",1.25
same,fold change,[6]; at 33 µM,0.965 (inactive)
same,Fgf4 expression fold change,"[7]; Fgf4 expression, at 7 µM",0.978
same,Fgf4 expression fold change,[7]; at 33 µM,0.878 (inactive)
same,fold change,"[8]; Bmi1 de-repression, at 7 µM",1.37
same,fold change,[8]; at 33 µM,1.49 (inactive)
same,cell viability change % (negative = cytotoxic),[9],-15.3% (inactive)
same,"activity change, negative = inhibition",[10],-26.3% (inactive)
same,"activity change, negative = inhibition",[11],-24.6% (inactive)
O=C(O)c1cccc(COc2ccc3c(c2)CCC3)c1,outcome,[1],inactive
same,outcome,[13],inactive
O=C(CCCN1C(=O)/C(=C\c2ccccc2OC(F)F)SC1=S)Nc1cccnc1,outcome,[1],inactive
same,outcome,[4],inactive
CC(C)c1cc(C(=O)OCC(=O)N2CCN(C(=O)c3ccco3)CC2)c(O)c(C(C)C)c1,outcome,[1],inactive
same,outcome,[2],inactive
same,outcome,[3],inactive
same,outcome,[4],inactive
O=C1CN(C(=O)Cn2ncc(Cl)c(Cl)c2=O)c2ccccc2N1,outcome,[1],inactive
C[C@@H]1CN([C@H](C)CO)C(=O)c2cc(NS(=O)(=O)c3ccccc3)ccc2O[C@@H](C)CCCCO[C@@H]1CN(C)Cc1ccc(C(F)(F)F)cc1,outcome,[3],inactive
CCc1c(C)sc(NC(=O)c2cccs2)c1C(N)=O,fold change,"[6]; Ring1 fold increase, at 7 µM",1.31
same,fold change,[6]; at 33 µM,0.944 (inactive)
same,Fgf4 expression fold change,"[7]; Fgf4 expression, at 7 µM",1.09
same,Fgf4 expression fold change,[7]; at 33 µM,1.11 (inactive)
same,fold change,"[8]; Bmi1 de-repression, at 7 µM",1.35
same,fold change,[8]; at 33 µM,1.67 (inactive)
same,cell viability change % (negative = cytotoxic),[9],-14% (inactive)
same,"activity change, negative = inhibition",[10],-29% (inactive)
same,"activity change, negative = inhibition",[11],-22.2% (inactive)
Oc1cccc2cc(Nc3ccccc3)cnc12,outcome,[1],inactive
COc1cccc(C#Cc2ccc([C@@H]3[C@@H](C#N)N(C(=O)C4CCCCC4)[C@@H]3CO)cc2)c1,outcome,[1],inactive
same,outcome,[2],inactive
same,outcome,[5],inactive
same,outcome,[3],inactive
same,outcome,[4],inactive
COc1cc(C2C3=C(COC3=O)Oc3cc4c(cc32)OCO4)cc(OC)c1O (stereo unspecified),outcome,[1],inactive
N#C[C@@H]1[C@@H](c2ccc(C3=CCCCC3)cc2)[C@@H](CO)N1C(=O)NC1CCCCC1,outcome,[1],inactive
same,outcome,[2],inactive
same,outcome,[5],inactive
same,outcome,[3],inactive
same,outcome,[4],inactive
C#CCN(C[C@@H]1[C@@H](OC(=O)NCC2CCCCC2)[C@@H](OC(=O)NCC2CCCCC2)Cn2c(=O)ccc(=O)n21)S(=O)(=O)c1ccc(C)cc1,outcome,[1],inactive
N#C[C@H]1[C@@H](c2ccc(C#Cc3cccc(F)c3)cc2)[C@@H](CO)N1C(=O)C1CCCC1,outcome,[5],inactive
same,outcome,[3],inactive
CN1c2ccccc2N(C)C1(C)c1ccccc1,outcome,[1],inactive
CCc1sc(C(=O)N2CCN(CC(=O)Nc3cccc(F)c3)CC2)cc1C,fold change,"[6]; Ring1 fold increase, at 7 µM",1.14
same,fold change,[6]; at 33 µM,1.01 (inactive)
same,Fgf4 expression fold change,"[7]; Fgf4 expression, at 7 µM",1.11
same,Fgf4 expression fold change,[7]; at 33 µM,0.972 (inactive)
same,fold change,"[8]; Bmi1 de-repression, at 7 µM",1.34
same,fold change,[8]; at 33 µM,1.56 (inactive)
same,cell viability change % (negative = cytotoxic),[9],0.0417% (inactive)
same,"activity change, negative = inhibition",[10],-21.7% (inactive)
same,"activity change, negative = inhibition",[11],-24% (inactive)
COc1cccc(N2CCN(C(=O)c3ccc(CS(=O)c4ccccc4Cl)o3)CC2)c1 (stereo unspecified),outcome,[1],inactive
COc1ccc(C(=O)c2ccc(Cl)c([N+](=O)[O-])c2)cc1,outcome,[1],inactive
N#C[C@H]1[C@@H](c2ccc(C3=CCCC3)cc2)[C@@H](CO)N1C(=O)NC1CCCCC1,outcome,[1],inactive
same,outcome,[2],inactive
same,outcome,[5],inactive
same,outcome,[4],inactive
Cc1ccc2c(c1)c1c3n2CCN(CC(N)=O)C3CCC1 (stereo unspecified),outcome,[1],inactive
C=C1C(=O)C2=CC1CCC(=O)C1(C)CCC(OC(C)=O)C(C)(C)C1CC2O (stereo unspecified),outcome,[1],inactive
C[C@@H]1CN([C@@H](C)CO)S(=O)(=O)c2ccc(C#CC3CCCC3)cc2O[C@H]1CN(C)Cc1cccnc1,outcome,[2],inactive
same,outcome,[3],inactive
same,outcome,[14],inactive
O=C(CCCN1C(=O)/C(=C\c2cccc(Br)c2)SC1=S)Nc1ccccn1,outcome,[1],inactive
same,outcome,[4],inactive
Cn1c(CCN2CCCC2)nc2cc(NS(=O)(=O)c3ccc(Cl)cc3)ccc21,outcome,[1],inactive
same,outcome,[3],inactive
same,outcome,[4],inactive
COc1ccccc1C#Cc1ccc([C@H]2[C@@H](CO)N(C(=O)C3CCCC3)[C@H]2C#N)cc1,outcome,[3],inactive
same,outcome,[4],inactive
COc1cc(-c2cnc3c(NC=O)cc(-c4ccccc4)cn23)cc(OC)c1OC,outcome,[1],inactive
COc1ccc(C)cc1NS(=O)(=O)c1ccc(-c2cnc(C3CC3)o2)cc1,outcome,[1],inactive
O=C(O)c1ccc(N/N=C/c2c[nH]c3ccccc23)cc1,outcome,[12],inactive
C[C@H](CO)N1C[C@H](C)[C@H](CN(C)C(=O)Cc2ccccc2)OCCCC[C@H](C)Oc2ccc(NC(=O)Nc3ccc(C(F)(F)F)cc3)cc2C1=O,outcome,[12],inactive
